# Rows were chosen to be rich in hits. Some 6.1% of all compounds tested hit in one or more screens of this group.
# TGFb SMAD3 inh: TGF-b pathway inhibition; HepG2 CAGA-GFP TGF-b/SMAD3 reporter, GFP fluorescence, 18 h; TGF-beta stimulated, 500 pg/mL final; Potency, µM (series often up to 46.1 µM), for the others: top-dose activity, negative = inhibition, usual class: inhibitors; actives 1.2% (n = 410,000); AID 588855; further: on the % scale 0 is the no-effect control and ±100 the full control effect; nearly all actives have a fitted effect of over 65% in size
#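 TGF-beta reporter screen: HEPG2 CAGA-GFP, 1% FBS, 500 pg/mL TGF-beta final, 18 h; per-cell GFP summed per well; curves fitted and categorized by class.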
# ATXN viability: reduces viability in counter-screen for ATXN expression inhibitors; S2 cells (HEK-293 line with an ATXN2-luciferase reporter) viability, CellTiter-Fluor protease fluorescence, 24 h; Potency, µM (highest dose often 56.7 µM), most hits filed as cytotoxic; actives 0.49% (n = 400,000); further: nearly all actives have a fitted effect of over 40% in size
# VP16 counter: counter-screen for ROR gamma inhibitors: Gal4-VP16 reporter | Potency, µM (highest dose often 53.6 µM), for the others: at the top dose activity, negative = inhibition, most hits filed as inhibitors | Drosophila S2 Gal4-VP16 UAS-luciferase, luminescence, 20 h | actives 3.5% (n = 310,000);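 further: Gal4-VP16 expression switched on by copper sulfate through the metallothionein promoter; on the % scale 0 is the no-effect control and ±100 the full control effect; nearly all actives have a fitted effect of over 50% in size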
# ATXN2 expr inh: ATXN2 expression inhibition. actives 0.72% (n = 360,000). AID 1745845. Potency, µM (top dose mostly 57 µM), inactives show at the highest dose activity change, negative = inhibition, usual class: inhibitors. HEK-293 ATXN2-luciferase reporter, luminescence, 24 h; further: on the % scale 0 is the no-effect control and ±100 the full control effect; nearly all actives have a fitted effect of over 55% in size
#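 qHTS (up to 57 uM final) was run with 24 h compound exposure of reporter cells at 37 °C. Each well was multiplexed: SteadyGlo luminescence measured ATXN2-luciferase expression after a fluorogenic Gly-Phe-AFC viability readout (25 uM final).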
# HepG2 viability: HepG2 cytotoxicity, counter-screen for TGF-b inhibitors; HepG2 CAGA-GFP viability, ATP luminescence, 18 h; Potency, µM (series often up to 46.1 µM), inactives show at the top dose activity change, negative = cytotoxicity, usual class: cytotoxic; actives 0.76% (n = 410,000)
#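 HepG2 CAGA-GFP cells (1000/well, DMEM with 1% FBS) received compound, then TGF-beta at 500 pg/mL final, and were incubated 18 hours at 37 degrees C. Viability was read by CellTiter-Glo luminescence. Media-only wells were set as complete cell-killing and DMSO as no toxicity.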
# RORg inh: inhibitors of mouse ROR gamma transcriptional activity; Drosophila S2 Gal4-RORgamma UAS-luciferase reporter, 20 h; actives 5.4% (n = 310,000); Potency, µM (highest dose often 53.6 µM), for inactives: top-dose activity change, negative = inhibition, usual class: inhibitors; AID 2551; further: on the % scale 0 is the no-effect control and ±100 the full control effect; nearly all actives have a fitted effect of over 60% in size
# Target sequence (P51450 whole entry, looked up, the tested form may be a part): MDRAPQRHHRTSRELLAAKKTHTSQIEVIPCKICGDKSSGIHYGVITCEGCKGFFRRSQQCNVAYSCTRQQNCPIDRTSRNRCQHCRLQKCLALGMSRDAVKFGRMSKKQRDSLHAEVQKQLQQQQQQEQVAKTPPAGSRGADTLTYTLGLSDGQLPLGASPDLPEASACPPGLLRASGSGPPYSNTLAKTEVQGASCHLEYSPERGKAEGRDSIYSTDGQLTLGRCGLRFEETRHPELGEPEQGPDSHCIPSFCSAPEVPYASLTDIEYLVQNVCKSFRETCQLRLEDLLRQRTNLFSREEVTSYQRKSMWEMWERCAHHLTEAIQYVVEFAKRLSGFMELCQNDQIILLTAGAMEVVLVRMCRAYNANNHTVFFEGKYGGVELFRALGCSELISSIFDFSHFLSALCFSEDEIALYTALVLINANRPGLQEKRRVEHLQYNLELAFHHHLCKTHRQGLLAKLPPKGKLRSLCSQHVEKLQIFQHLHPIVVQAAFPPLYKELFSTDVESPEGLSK
#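 Drosophila Schneider cells stably carrying a metallothionein-driven Gal4 DBD–ROR gamma fusion and a UAS-Photinus luciferase reporter were exposed to compound for 1 hr, then induced with copper sulfate (700 uM final) for 20 hr at ambient temperature before luminescence reading.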
# An asterisk follows results filed as active; i = inactive; ? = inconclusive; / = no result shown; [ ] = dose if it differs, or a comment. The call rests on the fitted dose curve; in most records, active means well fitted curve in the direction sought with a large enough effect; inconclusive means small, poorly fitted or top-dose-only effect, or another doubt; inactive means no such curve, though single readings can be large; an effect the other way counts as inactive or inconclusive. Potency means the concentration at half of the fitted maximal effect.
SMILES,TGFb SMAD3 inh,ATXN viability,VP16 counter,ATXN2 expr inh,HepG2 viability,RORg inh
O=C(Nc1nnc(-c2ccc3c(c2)CCCC3)o1)C1COc2ccccc2O1 (stereo not given),-19.2%,i,7.94µM*,-36.8%,-16.7%,3.55µM*
COCCNC(=O)c1ccc(-c2nc(CN3CCc4ccccc43)c(C)o2)cc1,-12.9%,i,/,-22.1%,-32.8%,/
OC(CNCc1ccc(-c2ccccc2)cc1)c1ccccc1 (stereo not given),?,i,-10.7%,-38.8%,22.4µM*,-44.3%
O=C(Nc1ccc2c(c1)CCCN2C(=O)c1cccs1)c1ccccc1,-16.5%,i,-6.2%,?,-41.1%,28.9%
CCOc1ccc(-c2nnc(NC(=O)COc3ccccc3F)o2)cc1,0.1%,i,/,/,2.0%,/
CCCCN1CNC(=S)N(c2cc(C)ccc2C)C1,-12.4%,i,10µM*,2.6%,-1.3%,14.1µM*
CCCCn1cc(S(=O)(=O)c2ccccc2)c(=O)c2cc(F)c(N3CCC(C)CC3)cc21,-17.3%,/,/,/,-9.0%,/
CCc1cccc(NC(=O)C(Cc2ccccc2)NS(=O)(=O)c2ccc3c(c2)oc(=O)n3C)c1 (stereo not given),-24.9%,i,/,7.8%,1.6%,/
COc1ccc(C(=O)NNc2ncnc3c2cnn3-c2ccc(C)cc2C)cc1,?,i,/,5.9%,-17.2%,/
O=C(CN(c1ccc(Cl)c(C(F)(F)F)c1)S(=O)(=O)c1ccccc1)Nc1cccnc1,11.2µM*,?,/,?,-14.5%,/
O=C(Nc1ccc2c(c1)CCCN2C(=O)c1cccs1)c1ccc(F)c(F)c1,?,25.1µM*,/,?,-18.7%,/
COc1ccc(NC(=S)Nc2ccccn2)c(OC)c1,?,i,-2.7%[0.365 µM],52.1%,-18.1%,1.26µM*
CCC(C(=O)C(C)C(O)C(C)CCc1ccc(C)c(O)c1C(=O)O)C1OC(CC)(C2CC[C@@](O)(CC)C(C)O2)CC1C (stereo not given in full),/,/,10µM*,/,/,?
CN(C)c1ccc(-c2cncnc2Nc2ccccc2)cc1,/,/,7.3%,/,/,-32.8%
Cc1nc(C(C)NC2CCN(c3cccc(NC(=O)c4ccncc4)c3)CC2)cs1 (stereo not given),/,i,/,/,/,/
COc1cccc(/C=N/NC(=O)CC2C(=O)NN=C2C)c1O (stereo not given),-16.0%,i,-5.9%,1.3%,-0.5%,-3.0%
COc1ccc(NC(=S)N/N=C/c2cccn2Cc2ccccc2F)cc1,6.6%,i,1.41µM*,-2.2%,-5.9%,0.282µM*
CC(C)C[C@H](N)c1nnc(S(=O)(=O)Cc2ccc(F)cc2)o1,?,/,14.1µM*,?,-100.7%,0.0%
Cc1c(CCC(=O)O)c(=O)oc2cc(OCc3cccc(F)c3)ccc12,41.0%,i,1.5%,5.5%,-4.1%,16.8%
CC(=O)Nc1ccc(S(=O)(=O)Oc2ccc(C(=S)N3CCC(O)CC3)cc2)cc1,-2.4%,i,35.5µM*,-15.6%,-6.0%,?
Cc1ccc(S(=O)(=O)N2C[C@H]3n4c(=O)ccc(=O)n4C[C@H](OC(=O)NCC4CCCCC4)[C@@]3(O)C2)cc1,?,22.4µM*,/,15.8µM*,-119.2%,/
CN(C)/C=N/C(=S)Nc1ccc(F)cc1,0.0%,i,?,12.8%,13.0%,11.2µM*
Cc1ccc([N+](=O)[O-])cc1NC(=S)NC(=O)c1cccnc1,-3.5%,i,-23.7%,-11.5%,0.1%,12.6µM*
O=C(Nc1cccc(F)c1)c1cc(S(=O)(=O)NCCC2=CCCCC2)ccc1F,?,?,?,-35.6%,14.1µM*,?
CC(C)(C)NC(=O)c1oc2ccccc2c1NC(=O)c1ccc(F)cc1,1.6%,i,/,5.7%,3.1%,/
CC(C)CCCC(C)NCCC(C)C (stereo not given),/,i,/,-1.9%,/,/
O=C(CCNC(=O)c1ccc(Br)cc1)NCCCN1CCOCC1,36.4%,i,/,/,4.2%,/
